Data as given in PubChem BioAssay AID1159580 (chemical genetic matrix, 2015).
In all, about 5,500 compounds went through this assay and about 2,000 (36%) were called active. About 18% were inconclusive and are not listed. Cut-off read from the data, not from the text of the source: active = normalized growth mostly below about 0.91 (no sharp cut-off); inconclusive = no clear call, values can overlap the other calls; inactive = mostly above about 0.92. This is one part of the list.

Assay: chemical genetic growth profiling, strain panel (AID 1159580);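 note: tested at 20 µM; growth read once vehicle control cultures reached saturation at 30 °C; 1 = growth at the plate median or of vehicle wells; lower values mean less growth of the strain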
Details: S. cerevisiae deletion strains, growth OD
[1] = locus YHR030C, strain SLT2, stronger effect = lower value
[2] = locus YJL187C, strain SWE1, stronger effect = lower value
[3] = locus YHR079C, strain IRE1, stronger effect = lower value
[4] = locus YJL095W, strain BCK1, stronger effect = lower value
[5] = locus YJR066W, strain TOR1, stronger effect = lower value
[6] = locus YLR113W, strain HOG1, stronger effect = lower value
[7] = locus YNL183C, strain NPR1, stronger effect = lower value
[8] = locus YOR231W, strain MKK1, stronger effect = lower value
[9] = locus YPL256C, strain CLN2, stronger effect = lower value

Measured: normalized growth

COC(=O)C1Cc2c([nH]c3ccccc23)C2(CCN(C)CC2)N1 (stereo unspecified)
inactive: locus YAL013W, strain DEP1, stronger effect = lower value 1.01 | locus YBR229C, strain ROT2, stronger effect = lower value 0.989 | locus YDL101C, strain DUN1, stronger effect = lower value 0.995 | locus YDL134C, strain PPH21, stronger effect = lower value 0.981 | locus YDR150W, strain NUM1, stronger effect = lower value 0.986 | locus YEL061C, strain CIN8, stronger effect = lower value 0.993 | locus YGR078C, strain PAC10, stronger effect = lower value 0.993 | [1] 0.985 | locus YHR087W, strain rtc3, stronger effect = lower value 0.998 | [2] 0.996 | locus YJR043C, strain POL32, stronger effect = lower value 1 | locus YJR075W, strain HOC1, stronger effect = lower value 0.998 | locus YLR039C, strain RIC1, stronger effect = lower value 0.975 | locus YLR058C, strain SHM2 (second series), stronger effect = lower value 1.01 | locus YLR085C, strain ARP6, stronger effect = lower value 1.01 | locus YLR262C, strain YPT6, stronger effect = lower value 0.981 | locus YML094W, strain GIM5, stronger effect = lower value 0.961 | locus YMR219W, strain ESC1, stronger effect = lower value 0.995 | locus YMR263W, strain SAP30, stronger effect = lower value 1.02 | locus YNL128W, strain TEP1, stronger effect = lower value 0.973 | locus YNL153C, strain GIM3, stronger effect = lower value 0.999 | locus YNL298W, strain CLA4 (second series), stronger effect = lower value 1.02 | locus YNL322C, strain KRE1, stronger effect = lower value 0.987 | locus YNR030W, strain Alg12, stronger effect = lower value 1.01 | locus YOL006C, strain TOP1, stronger effect = lower value 1 | locus YPL055C, strain LGE1, stronger effect = lower value 1.01 | locus YPL241C, strain CIN2, stronger effect = lower value 0.977 | locus YPR135W, strain CTF4, stronger effect = lower value 0.944

CCCNCCCCCC[N+](C)(C)C
inactive: [1] 1.02 | [3] 0.975 | [4] 0.979 | [5] 0.927 | [6] 1.02 | [7] 0.932 | [8] 0.984 | [9] 0.989

Cc1cc(-n2c(=O)[nH]c(=O)n(C)c2=O)ccc1Oc1ccc(SC(F)(F)F)cc1
active: locus YAL026C, strain drs2, stronger effect = lower value 0.602 | locus YAL030W, strain snc1, stronger effect = lower value 0.565 | locus YBL061C, strain skt5, stronger effect = lower value 0.688 | locus YBR009C, strain hhf1, stronger effect = lower value 0.552 | locus YBR023C, strain chs3, stronger effect = lower value 0.742 | locus YBR171W, strain sec66, stronger effect = lower value 0.802 | locus YBR231C, strain swc5, stronger effect = lower value 0.868 | locus YCL011C, strain gbp2, stronger effect = lower value 0.548 | locus YCL016C, strain dcc1, stronger effect = lower value 0.905 | locus YCL061C, strain MRC1, stronger effect = lower value 0.792 | locus YCR088W, strain abp1, stronger effect = lower value 0.793 | locus YDL005C, strain med2, stronger effect = lower value 0.583 | locus YDL040C, strain nat1, stronger effect = lower value 0.863 | locus YDR001C, strain nth1, stronger effect = lower value 0.845 | locus YDR137W, strain rgp1, stronger effect = lower value 0.405 | locus YDR159W, strain sac3, stronger effect = lower value 0.532 | locus YDR195W, strain ref2 0.418 | locus YDR297W, strain sur2, stronger effect = lower value 0.695 | locus YDR334W, strain swr1, stronger effect = lower value 0.855 | locus YDR335W, strain msn5, stronger effect = lower value 0.661 | locus YDR392W, strain spt3, stronger effect = lower value 0.141 | locus YEL003W, strain gim4, stronger effect = lower value 0.704 | locus YEL061C, strain CIN8 (second series), stronger effect = lower value 0.647 | locus YER111C, strain swi4, stronger effect = lower value 0.75 | locus YFR010W, strain ubp6, stronger effect = lower value 0.76 | locus YGL173C, strain kem1, stronger effect = lower value 0.895 | locus YGL227W, strain vid30, stronger effect = lower value 0.867 | locus YGL240W, strain doc1, stronger effect = lower value 0.629 | locus YGL253W, strain hxk2, stronger effect = lower value 0.701 | [1] 0.811 | [3] 0.786 | locus YHR142W, strain chs7, stronger effect = lower value 0.318 | locus YJL092W, strain hpr5, stronger effect = lower value 0.844 | locus YJL095W, strain BCK1 (second series), stronger effect = lower value 0.754 | [4] 0.724 | locus YJL154C, strain vps35, stronger effect = lower value 0.644 | locus YJL164C, strain tpk1, stronger effect = lower value 0.346 | locus YJL166W, strain qcr8, stronger effect = lower value 0.383 | [2] 0.546 | [5] 0.75 | locus YKL160W, strain elf1, stronger effect = lower value 0.69 | locus YKR026C, strain gcn3, stronger effect = lower value 0.707 | locus YKR091W, strain srl3, stronger effect = lower value 0.908 | locus YLL001W, strain dnm1, stronger effect = lower value 0.844 | locus YLL026W, stronger effect = lower value 0.169 | locus YLL041C, strain sdh2, stronger effect = lower value 0.775 | locus YLR027C, strain aat2, stronger effect = lower value 0.589 | [6] 0.764 | locus YLR221C, strain rsa3, stronger effect = lower value 0.436 | locus YLR258W, strain gsy2, stronger effect = lower value 0.705 | locus YLR262C, strain YPT6 (second series), stronger effect = lower value 0.367 | locus YLR320W, strain mms22, stronger effect = lower value 0.823 | locus YLR342W, strain FKS1, stronger effect = lower value 0.864 | locus YLR357W, strain rsc2, stronger effect = lower value 0.581 | locus YLR370C, strain arc18, stronger effect = lower value 0.886 | locus YML120C, strain ndi1, stronger effect = lower value 0.844 | locus YMR058W, strain fet3, stronger effect = lower value 0.705 | locus YMR125W, strain sto1, stronger effect = lower value 0.709 | locus YMR205C, strain PFK2, stronger effect = lower value 0.705 | locus YMR231W, strain pep5, stronger effect = lower value 0.703 | locus YNL071W, strain lat1, stronger effect = lower value 0.422 | [7] 0.81 | locus YNL209W, strain ssb2, stronger effect = lower value 0.915 | locus YNL248C, strain rpa49, stronger effect = lower value 0.635 | locus YOR001W, strain rrp6, stronger effect = lower value 0.888 | locus YOR070C, strain gyp1, stronger effect = lower value 0.754 | locus YOR083W, strain WHI5, stronger effect = lower value 0.758 | locus YOR106W, strain vam3, stronger effect = lower value 0.424 | [8] 0.804 | locus YOR265W, strain rbl2, stronger effect = lower value 0.893 | locus YOR270C, strain vph1, stronger effect = lower value 0.344 | locus YOR290C, strain snf2, stronger effect = lower value 0.763 | locus YPL051W, strain arl3, stronger effect = lower value 0.636 | locus YPL078C, strain atp4, stronger effect = lower value 0.547 | locus YPL106C, strain sse1, stronger effect = lower value 0.469 | [9] 0.764
inactive: locus YAL021C, strain ccr4, stronger effect = lower value 0.925 | locus YBR279W, strain paf1, stronger effect = lower value 0.935 | locus YCL069W, strain vba3, stronger effect = lower value 0.978 | locus YDR069C, strain doa4, stronger effect = lower value 0.941 | locus YEL037C, strain rad23, stronger effect = lower value 0.933 | locus YER015W, strain faa2, stronger effect = lower value 0.994 | locus YER016W, strain bim1, stronger effect = lower value 0.935 | locus YER155C, strain BEM2 (second series), stronger effect = lower value 0.968 | locus YGL167C, strain pmr1, stronger effect = lower value 1.02 | locus YHR013C, strain ard1, stronger effect = lower value 0.998 | locus YHR027C, strain rpn1, stronger effect = lower value 0.969 | locus YJL115W, strain asf1, stronger effect = lower value 0.926 | locus YJL129C, strain trk1, stronger effect = lower value 0.882 | locus YLR384C, strain iki3, stronger effect = lower value 1.03 | locus YMR129W, stronger effect = lower value 1.02 | locus YNL322C, strain KRE1 (second series), stronger effect = lower value 1.03 | locus YNR049C, strain mso1, stronger effect = lower value 0.98 | locus YOR080W, strain dia2, stronger effect = lower value 1.02 | locus YPL240C, strain hsp82, stronger effect = lower value 0.954
